Laboratory results taken from PubChem BioAssay (NCATS).
Results filed as inconclusive are left out. The source made the active and inactive calls. Calls follow the shape of the dose curve; as a rule, active = well fitted curve in the direction sought with a large enough effect; inconclusive = small, poorly fitted or top-dose-only effect, or another doubt; inactive = no such curve, though single readings can be large; an effect the other way counts as inactive or inconclusive.

Assays:
KB-3-1 = experiment: Cytotoxic Profiling of Annotated Libraries Using Quantitative High-Throughput Screening (AID 1296008); details: Five cell lines viability, CellTiter-Glo ATP luminescence, 48-72 h; max response: stronger effect = lower value; also: nearly all actives have a fitted effect of over 60% in size; also: potency is read from the fitted curve at half-maximal effect; as to max response: % is scaled to controls: 0 for no effect and ±100 for the full control effect
How it was run: (§1)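 Compounds were pin-transferred onto cells and incubated 48 or 72 hr at 37 degree Celsius, 95% humidity. CellTiter-Glo was added, plates sat 10 min at room temperature, then ATP-coupled luminescence was imaged as the viability read-out.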

NIH3T3 = experiment: as above; details: Five cell lines viability, CellTiter-Glo ATP luminescence, 48-72 h; max response: stronger effect = lower value
How it was run: as §1

CAOV3 = experiment: Primary qHTS to identify gynecologic anti-cancer compounds using libraries of approved drugs and bioactive compounds (AID 1345084); details: Gynecologic cancer cell panel viability, ATPlite luminescence, 48 h; series mostly up to 57.5 µM; also: nearly all actives have a fitted effect of over 55% in size; also: potency is read from the fitted curve at half-maximal effect; as to activity change, negative = cytotoxicity: % is scaled to controls: 0 for no effect and ±100 for the full control effect
How it was run: (§2)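 In this quantitative HTS, cell killing is estimated from loss of ATP-dependent luciferase light. Cells see five compound concentrations over a 48 h exposure.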

HEK293T [1] = experiment: qHTS assay to identify novel small-molecules to repurpose for Merkel cell carcinoma treatment (AID 1296009); details: MCC and control cell lines, CellTiter-Glo viability, 72 h; at 44.8 µM (top of the series) unless noted; also: nearly all actives have a fitted effect of over 60% in size
How it was run: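 qHTS format: cells treated with library compounds in DMSO across 8 (NPC) or 11 (MIPE) concentrations. Readout after 72 hr at 37 degree celsius was CellTiter-Glo luminescence.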

C33A = experiment: Primary qHTS to identify gynecologic anti-cancer compounds using libraries of approved drugs and bioactive compounds (AID 1345084); details: Gynecologic cancer cell panel viability, ATPlite luminescence, 48 h; series mostly up to 57.5 µM; also: nearly all actives have a fitted effect of over 55% in size; also: potency is read from the fitted curve at half-maximal effect; as to activity change, negative = cytotoxicity: % is scaled to controls: 0 for no effect and ±100 for the full control effect
How it was run: as §2

CASKI = experiment: as above; details: Gynecologic cancer cell panel viability, ATPlite luminescence, 48 h; series mostly up to 57.5 µM
How it was run: as §2

Es-2 = experiment: as above; details: Gynecologic cancer cell panel viability, ATPlite luminescence, 48 h; series mostly up to 57.5 µM
How it was run: as §2

HeLa = experiment: as above; details: Gynecologic cancer cell panel viability, ATPlite luminescence, 48 h; series mostly up to 57.5 µM
How it was run: as §2

Hek293T [2] = experiment: as above; details: Gynecologic cancer cell panel viability, ATPlite luminescence, 48 h, control line for the selectivity index; series mostly up to 57.5 µM
How it was run: as §2

JEG-3 = experiment: as above; details: Gynecologic cancer cell panel viability, ATPlite luminescence, 48 h; series mostly up to 57.5 µM
How it was run: as §2

OV90 = experiment: as above; details: Gynecologic cancer cell panel viability, ATPlite luminescence, 48 h; series mostly up to 57.5 µM
How it was run: as §2

Cc1cc(-c2cc(O)ccc2Cl)cc2nnc(Nc3ccc(OCCN4CCCC4)cc3)nc12
active: Potency (KB-3-1) 4.61 µM | Potency (NIH3T3) 11.6 µM | Potency (CAOV3) 11.2 µM

CC1CCN(C(=O)CC#N)CC1N(C)c1ncnc2[nH]ccc12 (centres undefined)
inactive: outcome (KB-3-1) | outcome (HEK293T [1]) | Potency (C33A) | Potency (CAOV3) | Potency (CASKI) | Potency (Es-2) | Potency (HeLa) | Potency (Hek293T [2]) | Potency (JEG-3) | Potency (OV90)

CN1CCN(Cc2ccc(-c3cnc4[nH]cc(-c5ccc6[nH]ccc6c5)c4c3)cc2)CC1
active: Potency (KB-3-1) 9.2 µM | Potency (NIH3T3) 14.6 µM | Potency (CAOV3) 22.4 µM | Potency (Es-2) 22.4 µM | Potency (HeLa) 31.6 µM | Potency (OV90) 10 µM

COc1cc(Nc2nc3c(s2)CCCC3c2ccc(F)cc2)ccc1-n1cnc(C)c1 (centres undefined)
inactive: Potency (C33A) | Potency (CAOV3) | Potency (CASKI) | Potency (Es-2) | Potency (HeLa) | Potency (Hek293T [2]) | Potency (JEG-3)
active: Potency (KB-3-1) 18.4 µM

O=C1NC(=O)C(c2cn3c4c(cccc24)CCC3)C1c1c[nH]c2ccccc12 (centres undefined)
active: Potency (KB-3-1) 1.3 µM | Potency (C33A) 20 µM | Potency (Es-2) 10 µM | Potency (HeLa) 3.16 µM
inactive: Potency (CAOV3) | Potency (CASKI)

Cn1c(=O)n(-c2ccc(C(C)(C)C#N)cc2)c2c3cc(C#Cc4cccnc4)ccc3ncc21
active: Potency (KB-3-1) 0.142 µM | Potency (NIH3T3) 0.2 µM | Potency (Hek293T [2]) 0.0891 µM | Potency (OV90) 0.224 µM

C[C@@H]1C[C@H]2O[C@@H]2/C=C\C=C\C(=O)Cc2c(Cl)c(O)cc(O)c2C(=O)O1
inactive: activity change, negative = cytotoxicity (CASKI) -0.527% [at 11.6 µM]
active: Potency (KB-3-1) 1.1 µM | Potency (NIH3T3) 1.74 µM

Cc1cc(C)c(Nc2ccnc(Nc3ccc(C#N)cc3)n2)c(C)c1
active: Potency (KB-3-1) 20.6 µM | Potency (NIH3T3) 13 µM | Potency (OV90) 10 µM
inactive: Potency (JEG-3)

CN(C)c1nc(NC2CCC(NCCc3ccc(Br)cc3OC(F)(F)F)CC2)nc2ccccc12 (centres undefined)
active: Potency (KB-3-1) 4.61 µM | Potency (NIH3T3) 4.11 µM | Potency (CAOV3) 3.98 µM | Potency (Hek293T [2]) 25.1 µM | Potency (JEG-3) 20 µM | Potency (OV90) 14.1 µM

C[C@@H]1O[C@@H](O[C@H]2[C@H](O[C@H]3CC[C@@]4(C)C(CC[C@]5(C)C4C=C[C@]46OC[C@@]7(CCC(C)(C)C[C@H]74)[C@@H](O)C[C@]65C)[C@]3(C)CO)O[C@H](CO)[C@@H](O)[C@@H]2O[C@@H]2O[C@H](CO)[C@@H](O[C@@H]3O[C@@H](C)[C@H](O)[C@@H](O)[C@H]3O)[C@H](O)[C@H]2O)[C@H](O)[C@H](O)[C@H]1O (some centres undefined)
inactive: max response (KB-3-1) -30.1% | activity change, negative = cytotoxicity (C33A) -24.9% [at 11.6 µM] | activity change, negative = cytotoxicity (CAOV3) -6.89% [at 11.6 µM] | activity change, negative = cytotoxicity (CASKI) -6.58% [at 11.6 µM] | activity change, negative = cytotoxicity (Es-2) -4.56% [at 11.6 µM] | activity change, negative = cytotoxicity (HeLa) -11.4% [at 11.6 µM] | activity change, negative = cytotoxicity (Hek293T [2]) -7.26% [at 11.6 µM] | activity change, negative = cytotoxicity (JEG-3) -0.552% [at 11.6 µM] | activity change, negative = cytotoxicity (OV90) -28.6% [at 11.6 µM]
